VP16 counter = inhibits Gal4-VP16 luciferase reporter, ROR gamma counter-screen | AID 2546 | Drosophila S2 Gal4-VP16 UAS-luciferase, luminescence, 20 h | Potency, µM (series often up to 53.6 µM), without a hit: at the top dose activity, negative = inhibition, most hits filed as inhibitors | actives 3.5% (n = 310,000);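 note: Gal4-VP16 expression switched on by copper sulfate through the metallothionein promoter; nearly all actives have a fitted effect of over 50% in size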
Tau fluor cs = counter-screen for tau fibril formation inhibitors | tau K18 P301L Alexa594 fluorescence, heparin fibrillization | actives 0.93% (n = 280,000) | Potency, µM (top dose mostly 57.7 µM), for inactives: top-dose activity change, negative = decrease | AID 1463; note: nearly all actives have a fitted effect of over 55% in size
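Human tau K18 P301L (15 uM unlabeled, 0.24 uM Alexa 594-labeled) in 100 mM sodium acetate pH 7 with 20 uM heparin, 6 hr at 37 C. ThT 30 uM added, 1 hr ambient; Alexa 594 FP and total fluorescence read at 555/632 nm.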
Tau ThT inhib = tau fibrillization inhibition (ThT binding); P10636; recombinant tau K18 P301L, heparin-induced fibrillization, ThT fluorescence; Potency, µM (series often up to 57.4 µM), for the others: at the highest dose activity, negative = inhibition, most hits filed as inhibitors; actives 2.1% (n = 270,000); note: nearly all actives have a fitted effect of over 55% in size
Target sequence (P10636 561-689 P618L limits assumed): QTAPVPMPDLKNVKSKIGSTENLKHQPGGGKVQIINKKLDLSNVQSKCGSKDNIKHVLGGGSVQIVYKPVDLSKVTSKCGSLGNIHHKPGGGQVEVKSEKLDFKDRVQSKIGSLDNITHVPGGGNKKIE
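Using a mix of unlabeled (15 uM) and Alexa 594-labeled (0.24 uM) tau K18 P301L, heparin-triggered fibrillization over 6 hr at 37 C was scored by ThT fluorescence.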
RORgamma inh = blocks mouse ROR gamma transcriptional activity. AID 2551. Drosophila S2 Gal4-RORgamma UAS-luciferase reporter, 20 h. Potency, µM (doses to about 53.6 µM), for the others: at the top dose activity change, negative = inhibition, usual class: inhibitors. P51450. actives 5.4% (n = 310,000); note: nearly all actives have a fitted effect of over 60% in size
Target sequence (P51450 whole entry, looked up, the tested form may be a part): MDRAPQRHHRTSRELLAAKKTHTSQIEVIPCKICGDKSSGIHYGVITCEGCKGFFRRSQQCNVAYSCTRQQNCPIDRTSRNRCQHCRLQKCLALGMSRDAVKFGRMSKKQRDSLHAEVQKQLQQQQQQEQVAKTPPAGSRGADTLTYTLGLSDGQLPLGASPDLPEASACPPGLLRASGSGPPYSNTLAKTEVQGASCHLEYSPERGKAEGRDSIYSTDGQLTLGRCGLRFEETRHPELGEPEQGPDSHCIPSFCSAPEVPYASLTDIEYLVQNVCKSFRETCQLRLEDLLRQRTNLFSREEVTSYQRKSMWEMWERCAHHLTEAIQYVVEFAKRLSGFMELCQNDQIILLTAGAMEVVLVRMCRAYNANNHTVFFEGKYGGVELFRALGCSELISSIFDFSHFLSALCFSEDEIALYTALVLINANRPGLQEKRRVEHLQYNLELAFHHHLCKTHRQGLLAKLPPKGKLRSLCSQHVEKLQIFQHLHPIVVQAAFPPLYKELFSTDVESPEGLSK
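Stable Schneider cell line, Gal4 DNA-binding domain fused to ROR gamma, UAS-luciferase. Cmpd 1 hr RT → CuSO4 700 uM final → 20 hr RT → luciferase reagent 10 min → luminescence.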
Tau fibril FP = blocks human tau fibril formation measured by polarization. actives 0.39% (n = 280,000). K18 P301L tau heparin fibrillization, Alexa594 FP, 6 h. P10636. Potency, µM (series often up to 57.7 µM), for the others: at the highest dose activity, negative = inhibition, usual class: inhibitors. AID 1468; note: nearly all actives have a fitted effect of over 55% in size
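Human tau K18 […] P301L fragment, 15 uM unlabeled plus 0.24 uM Alexa 594-labeled tau (final), with compound and 20 uM heparin in 100 mM sodium acetate pH 7; 6 hr at 37 C, then Alexa 594 FP read.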
* = called active by the depositor; ? = inconclusive; · = no result shown; ! = a repeat was not active; [ ] = dose if it differs, or a comment. Rows were chosen to be rich in hits. Some 7.3% of all compounds tested hit in one or more screens of this group. Calls come from the whole dose curve; as a rule, active = well fitted curve in the direction sought with a large enough effect; inconclusive = small, poorly fitted or top-dose-only effect, or another doubt; inactive = no such curve, though single readings can be large; an effect the other way counts as inactive or inconclusive. % is set by controls: 0 for no effect and ±100 for the full control effect; potency is the fitted concentration of half-maximal effect.

SMILES	VP16 counter	Tau fluor cs	Tau ThT inhib	RORgamma inh	Tau fibril FP
Cc1ccc(OCC(=O)NNC(=S)NC(=O)C2CC2)c(C)c1	-22.5%	·	·	8.91µM*	·
O=C1CC(=O)c2c1cccc2[N+](=O)[O-]	1.1%	5.62µM*[quencher]	·	1.3%	?
O=[N+]([O-])c1cccc(/C=N/N=C\c2ccccc2)c1	-0.3%	·	·	26.5%	·
Cc1cccc(N2C(=O)CC(Sc3nc(C)cc(C)n3)C2=O)c1 (centres undefined)	2.5%	-6.9%	-12.6%	-1.7%	-9.7%
O=C(Nc1ccccc1Cl)OC1CCCCC1	3.6%	·	·	1.5%	·
CC(C)(C)c1ccc(C(=O)N2CCC(=O)N(C(COCc3ccccc3)Cc3ccccc3)CC2)cc1 (centres undefined)	14.1µM*	-14.8%	?	22.3%	-5.0%
CCOC(=O)c1c(N)sc2c(OCC)c(Br)ccc12	?	25.1µM*[quencher]	?	?	-1.4%
Cc1cc(OC(F)F)ccc1NC(=S)NC1CCCC1	7.08µM*	·	·	2.51µM*	·
S=c1[nH]nc(C2CCCCC2)n1/N=C/c1ccc(Br)s1	3.98µM*	-6.2%	-2.9%	1.12µM*	-4.4%
CN(Cc1ccccc1)C(=O)CN1C(=O)CSc2ccc(S(=O)(=O)N3CCOCC3)cc21	·	-5.0%	1.5%	·	-8.0%
CCOc1ccc(CNC(=O)c2ccc(-c3nc(CS(=O)(=O)c4ccccc4)c(C)o3)cc2)cc1	·	6.2%	?	·	-11.4%
COc1ccccc1NC(=O)NC1CCS(=O)(=O)C1 (centres undefined)	0.6%	·	·	-0.6%	·
N#Cc1c(N)n(CCc2ccc(F)cc2)c2nc3ccccc3nc12	0.8%	?	-24.4%	-1.4%	-16.4%
O=C(Nc1ccc(Oc2ccc(NC(=O)Nc3ccc([N+](=O)[O-])cc3)cc2)cc1)Nc1ccc([N+](=O)[O-])cc1	-5.5%	4.47µM*[quencher]	6.31µM*	35.5%	25.1µM*
O=S(=O)(c1ccccc1)N1CCN(S(=O)(=O)c2ccccc2)C1	9.1%	3.0%	11.5%	5.0%	-0.3%
O=C(Cc1n[nH]c(=O)[nH]c1=O)N/N=C/c1c(O)ccc2ccccc12	3.4%	7.9%	10.7%	30.1%	-1.4%
COC(=O)c1c(NC(=O)/C(C#N)=C/c2ccccc2)sc2c1CCC2	·	-5.1%	-17.3%	·	-4.6%
COc1ccccc1N1CCN(S(=O)(=O)c2ccc(-c3ccno3)cc2OC)CC1	·	-23.5%	5.3%	·	16.9%
COc1ccc(Nc2nc3ccccc3nc2NS(=O)(=O)c2cccs2)cc1	-5.4%	?	14.1µM*	?	15.1%
CC(C)C(=O)NC(=S)/C=C1/N(C)c2ccccc2C1(C)C	3.98µM*	?	?	3.55µM*	9.8%
COc1cccc(/C=N/NC(=O)CNC(=O)C(c2ccccc2)c2ccccc2)c1O	?	·	·	1.78µM*	·
O=C(OCC(=O)N1CCCc2ccccc21)c1cncc(Br)c1	1.12µM*	-13.2%	?	?	6.4%
CNC(=O)CC12CC3CC(CC(C3)C1)C2	-8.8%	-2.7%	-6.9%	-26.0%	6.3%
Cc1cccc(C(=O)NC(=S)NNC(=O)c2ccccc2Cl)c1	?	-7.0%	?	4.47µM*	-0.3%
Cc1nn(-c2ccccc2)c2c1cc1c(=O)n(C)c(=O)nc-1n2-c1cccc(Cl)c1	·	-1.3%	-12.6%	·	0.8%
SMILES	VP16 counter	Tau fluor cs	Tau ThT inhib	RORgamma inh	Tau fibril FP
CCOc1ccc(C2=C(C(=O)CC)Sc3nncn3N2C(=O)CC)cc1	·	-28.6%	3.16µM*	·	-13.5%
Cc1nc2ccccn2c1C(=O)N/N=C/c1ccccc1[N+](=O)[O-]	-1.6%	-16.7%	?	-8.1%	-1.1%
Cc1ccc(-c2n[nH]c(=S)n2C)cc1	?	4.6%	-1.0%	?	3.9%
CCc1ccc(Nc2n[n+](-c3ccccc3)c(-c3ccc(N(CC)CC)cc3)s2)cc1	12.6µM*	·	·	?	·
COc1cc(Cl)cc(/C=C/c2ccc3ccccc3n2)c1OC(C)=O	-15.5%	?	?	-23.0%	?
CCOc1ccccc1CNC(=O)c1cc(-c2ccc(OC)cc2)nc2ccc(C(C)C)cc12	·	-13.4%	-3.5%	·	-2.6%
Oc1ccc(NCc2ccccc2OCc2ccccc2)cc1	?	10µM*[quencher]	14.1µM*	?	12.6µM*!
COc1ccc(Cl)cc1N(C)C(=O)Cn1cnc2sc(C)c(S(=O)(=O)N3CCN(c4ncccn4)CC3)c2c1=O	·	-3.6%	-1.8%	·	8.9%
O=C(Oc1c(CN2CCOCC2)cc(Cl)c2cccnc12)c1cccs1	1µM*	-24.3%	?	1.41µM*	-2.5%
COC(=O)c1ccc(Cl)cc1NC(=O)N1CCCn2nc(C)cc21	·	-14.7%	-5.9%	·	-3.6%
O=C(CSc1nc(-c2ccccc2)[nH]c1-c1ccc(F)cc1)NC1CCCC1	·	28.2µM*[quencher]	-14.4%	·	11.3%
COc1ccc(NC(=O)CSc2nc(-c3ccc(OC)cc3)[nH]c2-c2ccc(F)cc2)cc1	·	?	-9.5%	·	-9.1%
O=C(Nc1nc2n(n1)C(c1ccc(Cl)cc1)CC(c1ccc(Cl)cc1)N2)c1ccco1 (centres undefined)	3.55µM*	-20.3%	-22.6%	3.16µM*	-6.3%
CCOc1ccc(NS(=O)(=O)c2ccc3nc(-c4ccccc4)[nH]c3c2)cc1	·	?	8.4%	·	20µM*
C[C@H](N)C(=O)N[C@@H](Cc1ccc(F)cc1)C(=O)N[C@@H](CCCN=C(N)N)C(=O)N[C@@H](CC1CCCCC1)C(=O)N[C@@H](CCCCN=C(N)N)C(=O)N[C@@H](Cc1ccc(O)cc1)C(N)=O	1.3%	·	·	15.2%	·
C/C(=N\NC(=O)c1cc(-c2cccs2)nc2ccccc12)c1ccccn1	0.562µM*	-22.8%	0.1%	0.1µM*	3.1%
O=c1[nH]c(N/N=C\c2ccc(F)cc2)nc2ccccc12	-25.1%	-13.8%	?	10µM*	3.7%
COc1ccc(/C=N/NC(N)=S)cc1	?	-3.0%	-11.3%	11.2µM*	1.8%
Cc1cc2nc3c(=O)[nH]c(=O)[nH]c3nc2c([N+](=O)[O-])c1N	-0.3%	?	14.1µM*	15.7%	?
Cc1ccc(NC(=S)C2=C(O)c3ccccc3N(C)S2(=O)=O)cc1	17.8µM*	-13.3%	-13.5%	?	-7.6%
O=C(CCl)Nc1cn(-c2ccccc2)nc1-c1ccc(F)cc1	-28.0%	-15.0%	-3.4%	?	-1.5%
C=C(C)COc1ccc(-c2ncncc2Oc2ccc(OC)cc2)c(O)c1	?	-9.8%	-8.6%	18.8%	3.3%
Cc1ccc(-c2csc(N3CCN(c4ccc5nc(-c6ccncc6)n(CCN6CCCCC6)c5c4)CC3)n2)cc1	-4.8%	·	·	?	·
COCCCN=C(c1ccco1)n1c(=S)nc(-c2ccco2)n(CCCOC)c1=S	?	-23.6%	31.6µM*	-20.2%	?
Cc1ccc(-c2nc3cc(N)ccc3o2)cc1Br	-2.2%	·	·	?	·
COc1ccc(-c2nnc(SCC(=O)Nc3ccc4c(c3)OCCO4)n2N)cc1OC	-1.4%	-13.9%	?	-9.3%	-1.5%
Cc1ccc(C)c(C2=NNC(=NCc3ccccc3)SC2)c1	?	-10.9%	?	7.94µM*	-7.1%
O=C1CC(C(=O)N2CCc3ccccc32)CN1c1ccccc1 (centres undefined)	0.9%	·	·	43.0%	·
CCCCNC(=O)c1ccc(Cn2c(=S)[nH]c3c([nH]c4ccc(OC)cc43)c2=O)cc1	17.8µM*	-15.4%	-1.1%	12.6µM*	5.5%
